COUP-TFII inh – NR2F2 (human) inhibition, primary screen | HEK293T NGFI-A luciferase reporter, luminescence | inhibition, % at 8.6 µM | hit rate 0.7% among 370,000 | AID 686940;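 active = inhibition above a per-plate cutoff, mean inhibition of test wells between control levels plus 3 SD, cut at about 38% in these data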;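 note: cells cotransfected with COUP-TFII expression vector driving the NGFI-A reporter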
NCOA1 inh – inhibits human SRC1 coactivator | inhibition, % at 3.6 µM | HEK293 GAL4-SRC1 luciferase reporter, luminescence | Q15788 | hit rate 0.12% among 360,000;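 active = inhibition above the campaign mean plus 3 SD, with each screening campaign given its own cutoff, cut at about 60% in these data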
GalR3 antagonist – human GalR3 antagonism | hit rate 0.44% among 360,000 | O60755 | HEK293 GalR3-CNG cAMP membrane potential fluorescence; galR3 body fused to GalR1 C-terminus | inhibition, % at 3 µM;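 active = inhibition above the screen-wide average plus 3 SD, cut at about 13% in these data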;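 note: forskolin and galanin both at EC90 stimulate the cells; cAMP rise reported by CNG channel membrane potential dye signal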
Target sequence (O60755 1-299 limits assumed): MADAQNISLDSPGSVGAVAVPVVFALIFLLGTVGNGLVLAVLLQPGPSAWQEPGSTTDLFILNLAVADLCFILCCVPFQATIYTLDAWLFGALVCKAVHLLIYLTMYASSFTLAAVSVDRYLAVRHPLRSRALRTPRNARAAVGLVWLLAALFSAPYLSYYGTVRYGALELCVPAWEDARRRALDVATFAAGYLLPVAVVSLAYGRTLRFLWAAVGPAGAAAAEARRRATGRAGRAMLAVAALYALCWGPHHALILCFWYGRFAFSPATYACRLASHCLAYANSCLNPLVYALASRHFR
NCOA2 inhibitor – human SRC2 (NCOA2) inhibition | Q15596 | HEK293 GAL4-SRC2 luciferase reporter, luminescence | inhibition, % at 9 µM | hit rate 0.17% among 370,000 | AID 651957;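 active = inhibition above the mean inhibition of all tested compounds plus 3 SD, set per campaign, cut at about 52% in these data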
NCOA3 inh – human NCOA3 inhibition; Q9Y6Q9; HEK293 GAL4-SRC3 luciferase reporter, luminescence; inhibition, % at 3.6 µM; hit rate 0.17% among 360,000; AID 588352;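 active = inhibition above a per-campaign cutoff, the mean of all compounds plus 3 SD, cut at about 60% in these data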;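 note: higher means less SRC3-driven luciferase light from the GAL4 reporter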
NR5A2 inv ag – NR5A2 inverse agonism in reporter assay; O00482; HEK293T StAR-luciferase reporter, LRH-1 transfected, 24 h; inhibition, % at 3.6 µM; hit rate 0.13% among 360,000;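 active = inhibition above the mean inhibition of all tested compounds plus 3 SD, cut at about 73% in these data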
Gal4-VP16 ctr – inhibits VP16 reporter, flagging COUP-TFII antagonist hits; shares compounds with COUP-TFII inh; HEK293 Gal4-VP16 luciferase reporter, luminescence; inhibition, % at 8.5 µM; hit rate 25% among 2,500; in the data active = inhibition above about 13%
COUP-TFII conf – COUP-TFII (NR2F2) inhibition, confirmation assay. shares compounds with COUP-TFII inh. HEK293 NGFI-A luciferase reporter, luminescence. inhibition, % at 8.5 µM. hit rate 45% among 2,500;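 active = mean inhibition over three repeats above a set limit taken from the earlier primary screen, cut at about 38% in these data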
Numbers stand for hits; i = inactive; nt = no result given. Sampled rows, rich in hits. Any-hit rate of the full collection: about 1.1%.

SMILES	COUP-TFII inh	NCOA1 inh	GalR3 antagonist	NCOA2 inhibitor	NCOA3 inh	NR5A2 inv ag	Gal4-VP16 ctr	COUP-TFII conf
CC(=O)N1C[C@H]2CON(C)[C@H]2C[C@H]1c1cccc(-c2ccccc2C)c1	78.4	i	i	i	i	i	i	i
O=C(NCc1cccnc1)c1ccc(COc2ccc(Cl)cc2)cc1	66	i	i	i	i	i	i	i
O=C(O)c1cc(S(=O)(=O)Nc2ccccc2Cc2ccccc2)ccc1Cl	i	i	i	i	i	i	nt	nt
CCN(CC)c1ccc(NC(=O)CCCCCN2C(=O)c3ccccc3C2=O)cc1	i	i	i	i	i	i	nt	nt
Cc1nn(-c2ccccc2)c(C)c1C(=O)OC(C)C(=O)NC1CCCCC1C (stereo not drawn)	39	i	i	i	i	i	i	i
C=CCn1c(COc2cccc(C)c2)nnc1SCC(=O)c1c(N)n(C)c(=O)n(C)c1=O	i	i	i	i	i	i	nt	nt
N=C1C=CC(=C(c2ccc(N)cc2)c2ccc(N)cc2)C=C1	46	i	i	i	i	i	14	63
CCc1c(C)nc2ccc(Br)cc2c1SCCC#N	38.1	64.6	i	i	64.3	i	i	i
COc1cc(OC)cc(C(=O)N[C@H](C(=O)Nc2ccccc2N2CCOCC2)C(C)C)c1	i	i	i	i	i	i	nt	nt
O=C(Nc1ccc2c(c1)OCCO2)c1ccc(Cl)c(Cl)c1	i	i	i	i	i	i	nt	nt
COCCNCC(=O)NCC12CC3CC(CC(C3)C1)C2	i	i	i	i	i	i	nt	nt
COc1ccc2c(c1)c(=O)c(C(=O)c1ccccc1)cn2Cc1ccccc1	i	i	i	i	i	i	nt	nt
O=C(/C=C\Nc1ccc2c(c1)OCO2)c1ccccn1	46	i	i	73	i	i	31	52
CC(=O)OC1CCC2(C)C(CCC3C4CC=C(C(C)=O)C4(C)OC(=O)CC32)C1 (stereo not drawn)	57	i	i	59	i	i	37	44
O=C(CCCOc1ccccc1)Nc1ccc(Cl)c(S(=O)(=O)N2CCOCC2)c1	49	i	i	i	i	i	i	i
CCn1nc(C(=O)NCc2ccco2)c(Cl)c1Cl	i	i	i	i	i	i	nt	nt
Cc1ccc(S(=O)(=O)N2CCCCC2)cc1NC(=O)c1ccc2c(=O)n3c(nc2c1)CCCCC3	43	nt	i	i	nt	nt	i	i
Cc1ccc(OCCSc2nnc(NC(=O)c3ccco3)s2)cc1	i	i	i	i	i	i	nt	nt
Oc1ccc(CCNc2ncnc3ccc(Cl)cc23)cc1	80	64	i	i	i	i	i	64
O=C(CCc1ccc(S(=O)(=O)NCCc2ccccc2)cc1)N1CCN(Cc2ccc3c(c2)OCO3)CC1	55	i	i	i	i	i	i	i
CN(C)C(=O)COc1ccc(S(=O)(=O)c2ccc(OCC(=O)N(C)C)cc2)cc1	i	i	i	i	i	i	nt	nt
Nc1ccc(-c2nc3c(Cl)cc(N)cc3[nH]2)cc1	48	i	i	53	i	i	57	i
CCC1C(=NO)C(CC)C(c2ccccc2)NC1c1ccccc1 (stereo not drawn)	i	i	i	i	i	i	nt	nt
CCOC(=O)CC1=C(C#N)C(c2cccnc2)C(C(=O)OCC)=C(N)O1 (stereo not drawn)	i	i	i	i	i	i	nt	nt
O=C(CCc1nnc(-c2ccc(-c3ccccc3)cc2)o1)NCCc1ccccn1	43.3	i	i	59.5	i	i	i	i
Cc1ccc(S(=O)(=O)N2CCN(c3ncnc4sccc34)CC2)cc1	50.0	i	i	i	i	i	i	i
CCc1ccc(-c2nc(CSCC(=O)N3CCN(c4ccccn4)CC3)c(C)o2)cc1	52	i	i	i	i	i	i	i
CC(Oc1ccccc1)C(=O)N(CCC1=CCCCC1)c1c(N)n(Cc2ccccc2)c(=O)[nH]c1=O (stereo not drawn)	i	i	i	i	i	i	nt	nt
Cc1cc(F)ccc1S(=O)(=O)Nc1ccccc1C(=O)NCc1cccnc1	i	i	i	i	i	i	nt	nt
